# How the values were obtained:
# Assay in all cases: DAPPL (digital affinity profiling via proximity ligation, sequencing); 10 mM Tris-HCl pH 7.5, 50 mM NaCl, 1 mM DTT, 4% glycerol, room temperature, 30 min; GST-TFs on glutathione beads, 16-mer random dsDNA library, 0.1% formaldehyde crosslink after washing; high values mean tight binding
# FLI1 = biological target: T1, FLI1 (Homo sapiens, UniProt Q01543 1-452); conditions: protein: recombinant; tags: N-terminal GST; dsDNA, one strand shown
# T1 sequence: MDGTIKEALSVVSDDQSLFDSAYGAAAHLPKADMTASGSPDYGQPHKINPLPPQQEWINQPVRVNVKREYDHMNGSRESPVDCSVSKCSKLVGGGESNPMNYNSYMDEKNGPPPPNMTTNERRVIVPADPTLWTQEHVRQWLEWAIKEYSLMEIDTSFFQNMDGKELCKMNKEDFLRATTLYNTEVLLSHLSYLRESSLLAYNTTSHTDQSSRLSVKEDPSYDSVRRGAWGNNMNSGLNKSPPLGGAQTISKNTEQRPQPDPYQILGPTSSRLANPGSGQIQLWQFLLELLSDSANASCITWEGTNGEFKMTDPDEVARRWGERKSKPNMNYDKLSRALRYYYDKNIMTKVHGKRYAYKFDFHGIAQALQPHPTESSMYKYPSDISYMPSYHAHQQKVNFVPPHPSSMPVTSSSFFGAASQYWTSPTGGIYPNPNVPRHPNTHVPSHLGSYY
# In short: (§1)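 After expression in yeast as GST fusions, human transcription factors were bound to glutathione beads, DNA-barcoded and mixed with a tag-only sample. The pools were incubated with 200 nmole of a 16-mer random double-stranded DNA library in Tris/NaCl/DTT/glycerol buffer (30 min, room temperature), washed and crosslinked with 0.1% formaldehyde. Proximity ligation with BsaI/T4 ligase ran for 1 h at 37 °C, before PCR amplification and sequencing on an Illumina NextSeq500. Binding signal is a hexamer's read frequency for a factor divided by its frequency for the tag-only sample.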
# ELK1 = biological target: T2, ELK1 (Homo sapiens, UniProt P19419 1-428); conditions: protein: recombinant; tags: N-terminal GST; dsDNA, one strand shown
# T2 sequence: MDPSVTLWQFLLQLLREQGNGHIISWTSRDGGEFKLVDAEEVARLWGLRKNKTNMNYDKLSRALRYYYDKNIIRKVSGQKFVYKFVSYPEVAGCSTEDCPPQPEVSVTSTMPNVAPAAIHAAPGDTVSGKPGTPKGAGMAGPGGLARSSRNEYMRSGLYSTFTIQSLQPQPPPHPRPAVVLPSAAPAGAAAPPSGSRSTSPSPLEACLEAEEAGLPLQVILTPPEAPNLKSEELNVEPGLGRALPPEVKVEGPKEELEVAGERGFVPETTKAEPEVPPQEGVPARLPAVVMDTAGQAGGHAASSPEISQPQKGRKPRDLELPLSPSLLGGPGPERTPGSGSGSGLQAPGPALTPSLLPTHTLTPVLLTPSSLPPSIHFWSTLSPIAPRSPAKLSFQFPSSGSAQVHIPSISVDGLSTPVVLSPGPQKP
# In short: as §1
# GABPA = biological target: T3, GABPA (Homo sapiens, UniProt Q06546 1-454); conditions: protein: recombinant; tags: N-terminal GST; dsDNA, one strand shown
# T3 sequence: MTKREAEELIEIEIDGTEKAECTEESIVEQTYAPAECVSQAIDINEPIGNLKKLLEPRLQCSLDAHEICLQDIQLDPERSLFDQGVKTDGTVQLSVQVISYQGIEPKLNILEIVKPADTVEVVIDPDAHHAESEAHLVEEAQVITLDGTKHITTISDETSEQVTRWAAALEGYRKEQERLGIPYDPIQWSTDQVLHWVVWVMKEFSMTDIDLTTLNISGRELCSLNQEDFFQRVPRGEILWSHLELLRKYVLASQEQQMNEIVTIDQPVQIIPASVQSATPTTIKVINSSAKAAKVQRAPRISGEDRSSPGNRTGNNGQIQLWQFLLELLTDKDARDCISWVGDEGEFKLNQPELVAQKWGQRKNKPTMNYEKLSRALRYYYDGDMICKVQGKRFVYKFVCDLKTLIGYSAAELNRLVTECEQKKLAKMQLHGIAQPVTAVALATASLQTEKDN
# In short: as §1
# ERG = biological target: T4, ERG (Homo sapiens, UniProt P11308 1-479); conditions: protein: recombinant; tags: N-terminal GST; dsDNA, one strand shown
# T4 sequence: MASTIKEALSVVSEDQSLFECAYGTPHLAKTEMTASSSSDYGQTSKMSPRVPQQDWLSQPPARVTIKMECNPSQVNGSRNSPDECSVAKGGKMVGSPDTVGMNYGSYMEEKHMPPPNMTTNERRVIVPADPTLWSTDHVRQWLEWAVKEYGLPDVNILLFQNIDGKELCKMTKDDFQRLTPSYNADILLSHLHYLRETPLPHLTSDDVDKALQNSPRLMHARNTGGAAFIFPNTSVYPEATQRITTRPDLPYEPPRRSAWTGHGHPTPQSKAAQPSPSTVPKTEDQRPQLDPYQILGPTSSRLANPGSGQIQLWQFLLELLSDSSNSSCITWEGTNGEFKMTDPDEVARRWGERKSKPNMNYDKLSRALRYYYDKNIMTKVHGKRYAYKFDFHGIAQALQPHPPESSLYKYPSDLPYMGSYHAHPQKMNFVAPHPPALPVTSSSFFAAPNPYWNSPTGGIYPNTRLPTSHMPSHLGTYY
# In short: as §1
# ELF1 = ELF1 (Homo sapiens, UniProt P32519 1-619); conditions: protein: recombinant; tags: N-terminal GST; dsDNA, one strand shown
# Chain of ELF1 (P32519 whole entry): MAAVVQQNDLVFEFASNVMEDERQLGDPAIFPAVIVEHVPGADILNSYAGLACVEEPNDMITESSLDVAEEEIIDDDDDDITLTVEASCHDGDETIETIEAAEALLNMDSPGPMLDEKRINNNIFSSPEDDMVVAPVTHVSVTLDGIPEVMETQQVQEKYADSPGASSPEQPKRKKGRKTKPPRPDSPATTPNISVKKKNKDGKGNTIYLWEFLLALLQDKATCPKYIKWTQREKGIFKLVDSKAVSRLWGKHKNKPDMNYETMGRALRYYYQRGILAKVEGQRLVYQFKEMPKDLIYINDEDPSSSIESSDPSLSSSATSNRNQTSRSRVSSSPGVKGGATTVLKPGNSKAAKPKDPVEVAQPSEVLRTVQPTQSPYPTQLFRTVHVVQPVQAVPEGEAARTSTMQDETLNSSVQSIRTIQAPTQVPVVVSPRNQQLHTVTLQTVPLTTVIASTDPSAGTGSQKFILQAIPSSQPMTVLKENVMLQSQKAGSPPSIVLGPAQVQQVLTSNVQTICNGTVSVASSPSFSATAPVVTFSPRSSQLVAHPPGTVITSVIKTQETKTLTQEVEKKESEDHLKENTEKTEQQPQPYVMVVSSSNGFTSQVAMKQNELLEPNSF
# In short: as §1
# EHF = biological target: T5, EHF (Homo sapiens, UniProt Q9NZC4 1-300); conditions: protein: recombinant; tags: N-terminal GST; dsDNA, one strand shown
# T5 sequence: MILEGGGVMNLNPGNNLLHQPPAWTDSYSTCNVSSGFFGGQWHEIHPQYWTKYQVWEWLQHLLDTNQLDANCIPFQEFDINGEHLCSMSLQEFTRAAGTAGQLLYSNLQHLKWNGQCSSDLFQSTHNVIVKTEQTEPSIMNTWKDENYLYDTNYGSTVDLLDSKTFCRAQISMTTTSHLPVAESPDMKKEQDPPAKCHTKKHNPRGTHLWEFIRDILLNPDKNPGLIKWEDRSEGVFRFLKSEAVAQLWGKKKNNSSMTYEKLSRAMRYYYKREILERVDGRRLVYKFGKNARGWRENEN
# In short: as §1
# SPI1 = SPI1 (Homo sapiens, UniProt P17947 1-270); conditions: protein: recombinant; tags: N-terminal GST; dsDNA, one strand shown
# In short: as §1
# SPIB = SPIB (Homo sapiens, UniProt Q01892 1-262); conditions: protein: recombinant; tags: N-terminal GST; dsDNA, one strand shown
# Chain of SPIB (Q01892 whole entry): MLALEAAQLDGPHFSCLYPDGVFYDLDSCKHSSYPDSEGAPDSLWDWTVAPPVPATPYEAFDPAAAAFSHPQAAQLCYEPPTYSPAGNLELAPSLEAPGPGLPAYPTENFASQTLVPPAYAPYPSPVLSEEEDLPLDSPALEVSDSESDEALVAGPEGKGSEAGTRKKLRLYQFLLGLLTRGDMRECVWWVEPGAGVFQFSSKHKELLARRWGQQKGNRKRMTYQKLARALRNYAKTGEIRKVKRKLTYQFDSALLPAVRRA
# In short: as §1
# ELK3 = biological target: T6, ELK3 (Homo sapiens, UniProt P41970 1-407); conditions: protein: recombinant; tags: N-terminal GST; dsDNA, one strand shown
# T6 sequence: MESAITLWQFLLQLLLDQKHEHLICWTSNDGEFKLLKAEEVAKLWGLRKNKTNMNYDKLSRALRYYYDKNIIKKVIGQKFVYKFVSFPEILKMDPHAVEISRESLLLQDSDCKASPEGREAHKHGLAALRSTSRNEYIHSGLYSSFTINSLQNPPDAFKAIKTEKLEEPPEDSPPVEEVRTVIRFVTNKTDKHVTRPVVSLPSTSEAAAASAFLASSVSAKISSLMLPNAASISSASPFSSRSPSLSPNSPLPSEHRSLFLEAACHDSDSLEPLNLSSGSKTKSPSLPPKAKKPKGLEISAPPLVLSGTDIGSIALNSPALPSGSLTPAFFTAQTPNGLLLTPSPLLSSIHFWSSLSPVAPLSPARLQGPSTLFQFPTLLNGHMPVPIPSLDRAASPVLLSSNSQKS
# In short: as §1
# FEV = biological target: T7, FEV (Homo sapiens, UniProt Q99581 1-238); conditions: protein: recombinant; tags: N-terminal GST; dsDNA, one strand shown
# T7 sequence: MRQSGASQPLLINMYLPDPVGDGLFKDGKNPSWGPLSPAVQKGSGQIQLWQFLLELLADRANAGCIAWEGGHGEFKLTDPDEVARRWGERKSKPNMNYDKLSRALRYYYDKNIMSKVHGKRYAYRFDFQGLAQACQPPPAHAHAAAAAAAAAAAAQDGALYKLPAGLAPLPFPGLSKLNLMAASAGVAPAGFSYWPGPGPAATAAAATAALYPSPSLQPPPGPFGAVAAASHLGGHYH
# In short: as §1
# ETV5 = ETV5 (Homo sapiens, UniProt P41161 1-510); conditions: protein: recombinant; tags: N-terminal GST; dsDNA, one strand shown
# Chain of ETV5 (P41161 whole entry): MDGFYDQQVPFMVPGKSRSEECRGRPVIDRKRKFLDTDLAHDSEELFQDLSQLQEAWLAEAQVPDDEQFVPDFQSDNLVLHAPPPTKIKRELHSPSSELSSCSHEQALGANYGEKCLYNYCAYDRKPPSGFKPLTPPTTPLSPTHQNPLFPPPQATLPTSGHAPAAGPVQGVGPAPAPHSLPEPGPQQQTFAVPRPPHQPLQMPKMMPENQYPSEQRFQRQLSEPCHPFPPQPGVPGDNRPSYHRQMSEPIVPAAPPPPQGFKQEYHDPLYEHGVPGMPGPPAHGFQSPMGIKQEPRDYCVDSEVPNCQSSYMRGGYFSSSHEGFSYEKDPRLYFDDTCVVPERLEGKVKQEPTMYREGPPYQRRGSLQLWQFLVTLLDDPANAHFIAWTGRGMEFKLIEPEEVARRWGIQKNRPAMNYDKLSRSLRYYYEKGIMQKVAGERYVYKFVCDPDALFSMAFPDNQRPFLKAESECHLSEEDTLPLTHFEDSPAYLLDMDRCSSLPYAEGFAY
# In short: as §1
# HSF1 = HSF1 (Homo sapiens, UniProt Q00613 1-529); conditions: protein: recombinant; tags: N-terminal GST; chain copies: 3; dsDNA, one strand shown
# Chain of HSF1 (Q00613 whole entry): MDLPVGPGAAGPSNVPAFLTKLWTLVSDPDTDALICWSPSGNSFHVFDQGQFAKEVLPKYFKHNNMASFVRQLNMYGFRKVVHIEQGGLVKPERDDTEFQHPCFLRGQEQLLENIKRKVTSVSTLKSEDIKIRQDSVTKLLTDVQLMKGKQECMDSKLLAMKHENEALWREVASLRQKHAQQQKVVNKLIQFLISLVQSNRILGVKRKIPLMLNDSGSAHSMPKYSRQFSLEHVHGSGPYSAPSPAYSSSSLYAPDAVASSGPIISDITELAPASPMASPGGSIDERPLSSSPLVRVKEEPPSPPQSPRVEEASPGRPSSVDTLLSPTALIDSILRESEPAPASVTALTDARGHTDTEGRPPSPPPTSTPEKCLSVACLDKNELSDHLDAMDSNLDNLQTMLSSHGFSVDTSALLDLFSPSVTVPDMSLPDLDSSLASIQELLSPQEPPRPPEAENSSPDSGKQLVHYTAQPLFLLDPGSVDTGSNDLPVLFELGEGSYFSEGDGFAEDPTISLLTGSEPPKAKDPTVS
# In short: as §1
# SPIC = biological target: T8, SPIC (Homo sapiens, UniProt Q8N5J4 1-248); conditions: protein: recombinant; tags: N-terminal GST; dsDNA, one strand shown
# T8 sequence: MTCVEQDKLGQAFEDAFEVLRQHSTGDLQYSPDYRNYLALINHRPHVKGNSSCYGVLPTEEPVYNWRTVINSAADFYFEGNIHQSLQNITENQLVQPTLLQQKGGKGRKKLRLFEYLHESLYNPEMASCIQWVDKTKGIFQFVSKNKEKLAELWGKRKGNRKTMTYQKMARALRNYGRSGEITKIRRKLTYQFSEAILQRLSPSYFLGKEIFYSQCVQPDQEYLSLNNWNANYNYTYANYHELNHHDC
# In short: as §1
# ELF4 = ELF4 (Homo sapiens, UniProt Q99607 1-663); conditions: protein: recombinant; tags: N-terminal GST; dsDNA, one strand shown
# Chain of ELF4 (Q99607 whole entry): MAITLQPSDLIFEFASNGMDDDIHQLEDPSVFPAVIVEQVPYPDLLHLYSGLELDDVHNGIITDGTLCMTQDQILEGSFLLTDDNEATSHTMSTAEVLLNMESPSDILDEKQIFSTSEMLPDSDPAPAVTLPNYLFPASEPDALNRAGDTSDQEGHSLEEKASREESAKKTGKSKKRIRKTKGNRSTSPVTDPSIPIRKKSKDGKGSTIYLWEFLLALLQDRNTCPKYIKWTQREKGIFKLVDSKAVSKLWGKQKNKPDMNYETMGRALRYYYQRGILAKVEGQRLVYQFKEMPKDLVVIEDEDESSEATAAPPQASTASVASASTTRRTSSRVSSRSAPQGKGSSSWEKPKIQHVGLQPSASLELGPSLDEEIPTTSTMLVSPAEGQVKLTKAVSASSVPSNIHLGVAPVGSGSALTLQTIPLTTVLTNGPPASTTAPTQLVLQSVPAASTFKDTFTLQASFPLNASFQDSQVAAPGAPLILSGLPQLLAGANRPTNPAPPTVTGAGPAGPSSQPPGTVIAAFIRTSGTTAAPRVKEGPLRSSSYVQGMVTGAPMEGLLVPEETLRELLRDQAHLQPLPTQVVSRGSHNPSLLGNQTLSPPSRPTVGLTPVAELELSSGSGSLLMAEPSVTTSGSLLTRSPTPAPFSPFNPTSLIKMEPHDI
# In short: as §1
# ELK4 = biological target: T9, ELK4 (Homo sapiens, UniProt P28324-2 1-405); conditions: protein: recombinant; tags: N-terminal GST; dsDNA, one strand shown
# T9 sequence: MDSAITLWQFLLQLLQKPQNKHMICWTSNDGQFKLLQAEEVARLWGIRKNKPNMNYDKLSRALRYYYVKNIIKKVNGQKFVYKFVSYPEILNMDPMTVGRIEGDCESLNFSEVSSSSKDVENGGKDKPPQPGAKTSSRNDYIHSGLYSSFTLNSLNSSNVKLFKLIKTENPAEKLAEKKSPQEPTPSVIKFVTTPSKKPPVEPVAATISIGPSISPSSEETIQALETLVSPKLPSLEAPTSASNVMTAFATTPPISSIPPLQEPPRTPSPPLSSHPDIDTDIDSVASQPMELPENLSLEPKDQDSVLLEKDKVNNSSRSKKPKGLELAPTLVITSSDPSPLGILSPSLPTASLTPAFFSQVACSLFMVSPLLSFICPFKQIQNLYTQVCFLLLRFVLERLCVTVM
# In short: as §1
# ETV2 = biological target: T10, ETV2 (Homo sapiens, UniProt O00321 1-342); conditions: protein: recombinant; tags: N-terminal GST; dsDNA, one strand shown
# T10 sequence: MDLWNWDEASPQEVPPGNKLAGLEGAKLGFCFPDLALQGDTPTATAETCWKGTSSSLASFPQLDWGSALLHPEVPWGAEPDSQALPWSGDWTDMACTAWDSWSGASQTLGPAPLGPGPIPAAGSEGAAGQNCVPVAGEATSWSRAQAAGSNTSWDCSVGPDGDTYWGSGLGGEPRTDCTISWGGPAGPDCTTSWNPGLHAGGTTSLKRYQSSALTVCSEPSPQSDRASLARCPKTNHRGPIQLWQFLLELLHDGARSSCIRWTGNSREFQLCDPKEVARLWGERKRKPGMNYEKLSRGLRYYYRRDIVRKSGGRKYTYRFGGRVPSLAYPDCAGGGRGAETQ
# In short: as §1
# ELF3 = biological target: T11, ELF3 (Homo sapiens, UniProt P78545 1-371); conditions: protein: recombinant; tags: N-terminal GST; dsDNA, one strand shown
# T11 sequence: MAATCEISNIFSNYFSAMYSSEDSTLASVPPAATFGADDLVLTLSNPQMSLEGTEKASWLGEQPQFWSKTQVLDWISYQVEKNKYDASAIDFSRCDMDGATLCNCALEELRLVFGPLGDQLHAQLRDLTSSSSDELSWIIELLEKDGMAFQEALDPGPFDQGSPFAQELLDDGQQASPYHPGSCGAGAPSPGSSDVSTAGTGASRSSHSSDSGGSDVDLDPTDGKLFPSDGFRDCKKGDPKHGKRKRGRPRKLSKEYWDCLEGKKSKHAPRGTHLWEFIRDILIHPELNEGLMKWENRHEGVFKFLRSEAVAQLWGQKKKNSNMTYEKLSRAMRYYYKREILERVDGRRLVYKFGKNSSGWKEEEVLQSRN
# In short: as §1
# CRX = CRX (Homo sapiens, UniProt O43186 1-299); conditions: protein: recombinant; tags: N-terminal GST; dsDNA, one strand shown
# Chain of CRX (O43186 whole entry): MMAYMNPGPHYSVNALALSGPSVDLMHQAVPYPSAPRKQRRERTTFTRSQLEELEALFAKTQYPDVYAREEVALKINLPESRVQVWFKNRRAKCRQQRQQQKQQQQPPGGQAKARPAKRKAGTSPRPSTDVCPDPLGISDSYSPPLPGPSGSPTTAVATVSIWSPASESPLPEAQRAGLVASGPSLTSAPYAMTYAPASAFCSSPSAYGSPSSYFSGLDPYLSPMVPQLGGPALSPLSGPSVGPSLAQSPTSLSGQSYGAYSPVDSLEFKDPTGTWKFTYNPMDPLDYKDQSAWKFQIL
# In short: as §1
# ETV1 = ETV1 (Homo sapiens, UniProt P50549 1-477); conditions: protein: recombinant; tags: N-terminal GST; dsDNA, one strand shown
# Chain of ETV1 (P50549 whole entry): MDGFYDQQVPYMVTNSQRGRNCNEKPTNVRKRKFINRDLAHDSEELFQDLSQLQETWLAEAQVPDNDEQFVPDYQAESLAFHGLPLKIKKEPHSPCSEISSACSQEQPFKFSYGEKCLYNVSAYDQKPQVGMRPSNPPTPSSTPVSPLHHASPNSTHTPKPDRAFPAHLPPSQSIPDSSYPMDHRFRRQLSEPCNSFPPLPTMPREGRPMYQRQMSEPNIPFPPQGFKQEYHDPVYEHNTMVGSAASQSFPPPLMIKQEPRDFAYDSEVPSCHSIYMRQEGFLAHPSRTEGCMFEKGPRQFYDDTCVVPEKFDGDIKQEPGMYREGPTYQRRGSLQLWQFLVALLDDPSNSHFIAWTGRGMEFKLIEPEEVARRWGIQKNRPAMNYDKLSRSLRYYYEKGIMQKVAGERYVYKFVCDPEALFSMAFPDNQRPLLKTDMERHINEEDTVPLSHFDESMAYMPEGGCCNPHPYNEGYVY
# In short: as §1
sequence,measurement,setting,value
CTTGGA,binding signal,FLI1,"1.28 fold enrichment (6-mer frequency, TF over GST control)"
same,binding signal,ELK1,"1.15 fold enrichment (6-mer frequency, TF over GST control)"
same,binding signal,GABPA,"1.16 fold enrichment (6-mer frequency, TF over GST control)"
same,binding signal,ERG,"1.17 fold enrichment (6-mer frequency, TF over GST control)"
same,binding signal,ELF1,"1.27 fold enrichment (6-mer frequency, TF over GST control)"
same,binding signal,EHF,"1.13 fold enrichment (6-mer frequency, TF over GST control)"
same,binding signal,SPI1,"1.14 fold enrichment (6-mer frequency, TF over GST control)"
same,binding signal,SPIB,"1.2 fold enrichment (6-mer frequency, TF over GST control)"
same,binding signal,ELK3,"1.17 fold enrichment (6-mer frequency, TF over GST control)"
same,binding signal,FEV,"1.04 fold enrichment (6-mer frequency, TF over GST control)"
same,binding signal,ETV5,"1.12 fold enrichment (6-mer frequency, TF over GST control)"
same,binding signal,HSF1,"1.26 fold enrichment (6-mer frequency, TF over GST control)"
same,binding signal,SPIC,"1.2 fold enrichment (6-mer frequency, TF over GST control)"
same,binding signal,ELF4,"1.21 fold enrichment (6-mer frequency, TF over GST control)"
same,binding signal,ELK4,"1.09 fold enrichment (6-mer frequency, TF over GST control)"
same,binding signal,ETV2,"1.12 fold enrichment (6-mer frequency, TF over GST control)"
same,binding signal,ELF3,"1.3 fold enrichment (6-mer frequency, TF over GST control)"
same,binding signal,CRX,"1.17 fold enrichment (6-mer frequency, TF over GST control)"
same,binding signal,ETV1,"1.17 fold enrichment (6-mer frequency, TF over GST control)"
